Assay results: PubChem BioAssay (Tox21)
“And” between values parts separate entries of the source, which are not always exact repeats. Identical values can stand only once. Records with an inconclusive call do not appear. Where a call stands in place of a potency, no number is given. The source made the active and inactive calls. Unless noted, the call rests on the fitted dose curve; in most records, active means well fitted curve in the direction sought with a large enough effect in the repeat runs; inconclusive means weak or mixed curves; inactive means no such curve, though single readings can be large; an effect the other way counts as inactive or inconclusive.

Tests used:
[1] = A CellTox Green Cytotoxicity Assay to monitor cytotoxicity in HepG2 cells - 32 hour (AID 1224883); further: nearly all actives have a fitted effect of over 50% in size
How it was run: (§1)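 Measurements at 0, 8, 16, 24, 32 and 40 h of treatment captured CellTox Green fluorescence in HepG2 cells that had been co-plated with reagent and preincubated 5 h at 37 C/5% CO2.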

[2] = A CellTox Green Cytotoxicity Assay to monitor cytotoxicity in HEK293 cells - 8 hour (AID 1224884); further: nearly all actives have a fitted effect of over 35% in size
How it was run: (§2)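 Tox21 screen in HEK293: membrane-impermeant cyanine dye fluoresces on binding dead-cell DNA; compound pinned 5 h post-seeding, plates held at 37 C, signal read repeatedly through 40 h.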

[3] = qHTS RealTime-Glo MT Cell Viability Assay in HepG2 cells - 16 hour (AID 1224885); further: nearly all actives have a fitted effect of over 50% in size
How it was run: (§3)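 HepG2 cells (600/well) were dispensed with RealTime-Glo reagents, incubated 5 h at 37 °C, then treated with compounds in DMSO for up to 40 h. Nonlytic NanoLuc luminescence reflecting viable cells was read at each stated time point.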

[4] = qHTS RealTime-Glo MT Cell Viability Assay in HEK293 cells - 24 hour (AID 1224886); further: nearly all actives have a fitted effect of over 50% in size; further: potency means the concentration at half of the fitted maximal effect
How it was run: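 HEK293 cells seeded with NanoLuc/prosubstrate reagent, rested 5 h at 37 C, then dosed and kept at 37 C up to 40 h. Nonlytic real-time luminescence from viable cells read at 0, 8, 16, 24, 32 and 40 h.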

[5] = qHTS RealTime-Glo MT Cell Viability Assay in HEK293 cells - 8 hour (AID 1224887); further: top concentration of the series differs between compounds; nearly all actives have a fitted effect of over 50% in size
How it was run: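 HEK293 + NanoLuc + prosubstrate, 600 cells/well; 5 h, 37 C/5% CO2; compound 23 nL in DMSO by pintool; 37 C; luminescence read at 0, 8, 16, 24, 32 and 40 h time points.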

[6] = A CellTox Green Cytotoxicity Assay to monitor cytotoxicity in HEK293 cells - 16 hour (AID 1224888); further: nearly all actives have a fitted effect of over 35% in size
How it was run: as §2

[7] = qHTS RealTime-Glo MT Cell Viability Assay in HepG2 cells - 0 hour (AID 1224889); further: nearly all actives have a fitted effect of over 50% in size
How it was run: as §3

[8] = A CellTox Green Cytotoxicity Assay to monitor cytotoxicity in HepG2 cells - 8 hour (AID 1224890); further: nearly all actives have a fitted effect of over 45% in size
How it was run: as §1

[9] = qHTS assay to identify small molecule antagonists of the estrogen receptor alpha (ER-alpha) signaling pathway using the BG1 cell line in the presence of 0.1 nM 17-beta-estradiol - cell viability counter screen (AID 1259241); further: nearly all actives have a fitted effect of over 40% in size
How it was run: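 Following 5 days in phenol red-free medium with charcoal-stripped serum, VM7Luc4E2 cells received test compounds alongside 0.1 nM 17beta-estradiol (final) at 37C for 22 hr. Live cells were then quantified via protease-substrate fluorescence.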

[10] = qHTS assay to identify small molecule antagonists of the androgen receptor (AR) signaling pathway using the MDA cell line in the presence of 0.5 nM R1881 - cell viability counter screen (AID 1259242); further: nearly all actives have a fitted effect of over 45% in size
How it was run: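 Concentration-response screen of compounds for toxicity in MDA-kb2 reporter cells: 16 hr at 37C with 0.5 nM R1881, endpoint live-cell protease fluorescence measured in the reporter wells.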

[11] = qHTS assay to identify small molecule HDAC inhibitors (AID 1259364);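 further: wild-type HCT-116 cells with endogenous class I/II HDAC activity; top concentration of the series differs between compounds; nearly all actives have a fitted effect of over 45% in size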
How it was run: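 Screening used wild-type human colon HCT-116 cells incubated overnight, dosed with compounds for 2 hours, and assayed with a homogeneous luminogenic HDAC I/II reagent for 30 minutes at room temperature.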

[12] = qHTS assay to identify small molecule HDAC inhibitors - cell viability counter screen (AID 1259365)
How it was run: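 HCT-116 wild-type, overnight attachment; 2hr drug exposure, 37C; CellTiter-Glo luminescent ATP readout after 30min RT.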

[13] = qHTS assay to identify small molecule agonists of the sonic hedgehog signaling (Shh) pathway - cell viability counter screen (AID 1259366); further: nearly all actives have a fitted effect of over 50% in size; further: potency means the concentration at half of the fitted maximal effect
How it was run: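 Compounds in DMSO were pin-transferred onto 3T3 Gli1-Luc cells that had settled 4hr; plates then stood 24hr at 37C and 5% CO2. One hour before the end, CellTiter-Fluor was added and fluorescence recorded.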

[14] = qHTS assay to identify small molecule antagonists of the sonic hedgehog signaling (Shh) pathway - cell viability counter screen (AID 1259367); further: nearly all actives have a fitted effect of over 55% in size; further: potency means the concentration at half of the fitted maximal effect
How it was run: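 Conditioned medium drove Shh signaling in 3T3 Gli1-Luc cells exposed to compounds at 37C and 5% CO2. Viability was determined from CellTiter-Fluor fluorescence, with reagent incubated 1 hr after 23 hr of treatment.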

[15] = qHTS assay to identify small molecule agonists of the sonic hedgehog signaling (Shh) pathway (AID 1259368; calls by dose curve;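 further: NIH/3T3-derived 3T3Gli1-Luc cells carrying a stable Gli1-driven firefly luciferase reporter; series mostly up to about 92 µM; nearly all actives have a fitted effect of over 15% in size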)
How it was run: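 Hedgehog pathway agonism scored by increased firefly luciferase luminescence in 3T3Gli1-Luc cells treated 24 hr at 37 C; detection used a 30 min room-temperature reagent incubation.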

[16] = qHTS assay to identify small molecule antagonists of the sonic hedgehog signaling (Shh) pathway (AID 1259369; calls by dose curve; further: nearly all actives have a fitted effect of over 45% in size; further: potency means the concentration at half of the fitted maximal effect)
How it was run: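 NIH/3T3 stable Gli1-Luc clone, 2,000 cells/well, 4hr settle; cpd + conditioned medium 24hr; Luc reagent 30min RT; luminescence.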

[17] = target: Estrogen receptor beta (Homo sapiens) (UniProt Q92731); experiment: qHTS assay to identify small molecule agonists of the estrogen receptor beta (ER-beta) signaling pathway (AID 1259377; active means well fitted activation curve with a large enough effect in the signal ratio in the repeat runs, not every such curve was filed as active; the % refers to the signal ratio)
Estrogen receptor beta (Homo sapiens), sequence (Q92731 whole entry, looked up): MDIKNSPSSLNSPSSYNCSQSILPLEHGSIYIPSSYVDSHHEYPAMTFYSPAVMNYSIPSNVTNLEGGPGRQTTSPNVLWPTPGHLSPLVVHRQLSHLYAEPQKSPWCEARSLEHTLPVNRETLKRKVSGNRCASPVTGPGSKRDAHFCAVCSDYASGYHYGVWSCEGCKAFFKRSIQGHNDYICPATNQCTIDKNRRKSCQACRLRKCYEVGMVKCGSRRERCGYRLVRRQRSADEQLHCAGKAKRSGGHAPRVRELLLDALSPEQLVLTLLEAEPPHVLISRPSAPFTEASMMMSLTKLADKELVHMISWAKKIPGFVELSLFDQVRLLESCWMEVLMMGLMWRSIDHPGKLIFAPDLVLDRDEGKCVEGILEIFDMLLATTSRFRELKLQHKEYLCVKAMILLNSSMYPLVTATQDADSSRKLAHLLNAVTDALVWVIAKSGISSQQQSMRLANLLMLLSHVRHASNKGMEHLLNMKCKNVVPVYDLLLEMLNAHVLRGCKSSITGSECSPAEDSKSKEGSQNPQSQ
How it was run: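 qHTS in ER-beta-UAS-bla HEK293T cells: 6 hr settling, then 16 hr compound at 37C, then LiveBLAzer substrate 2 h at RT before fluorescence reading.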

[18] = qHTS assay to identify small molecule phospholipidosis (PLD) inducers (AID 1259344; active means well fitted curve in the direction sought with a large enough effect; an effect the other way counts as inactive or inconclusive)
How it was run: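 After 4 h attachment on collagen I, HepG2 cells were dosed with compound alongside LipidTOX Red, kept 24 h at 37 C, fixed, and imaged for lamellar phospholipid pits.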

[19] = target: Estrogen receptor (Homo sapiens) (UniProt P03372); experiment: qHTS assay to identify small molecule antagonists of the estrogen receptor alpha (ER-alpha) signaling pathway using the BG1 cell line in the presence of 0.1 nM 17-beta-estradiol (AID 1259244); further: nearly all actives have a fitted effect of over 50% in size
Estrogen receptor (Homo sapiens), sequence (P03372 whole entry, looked up): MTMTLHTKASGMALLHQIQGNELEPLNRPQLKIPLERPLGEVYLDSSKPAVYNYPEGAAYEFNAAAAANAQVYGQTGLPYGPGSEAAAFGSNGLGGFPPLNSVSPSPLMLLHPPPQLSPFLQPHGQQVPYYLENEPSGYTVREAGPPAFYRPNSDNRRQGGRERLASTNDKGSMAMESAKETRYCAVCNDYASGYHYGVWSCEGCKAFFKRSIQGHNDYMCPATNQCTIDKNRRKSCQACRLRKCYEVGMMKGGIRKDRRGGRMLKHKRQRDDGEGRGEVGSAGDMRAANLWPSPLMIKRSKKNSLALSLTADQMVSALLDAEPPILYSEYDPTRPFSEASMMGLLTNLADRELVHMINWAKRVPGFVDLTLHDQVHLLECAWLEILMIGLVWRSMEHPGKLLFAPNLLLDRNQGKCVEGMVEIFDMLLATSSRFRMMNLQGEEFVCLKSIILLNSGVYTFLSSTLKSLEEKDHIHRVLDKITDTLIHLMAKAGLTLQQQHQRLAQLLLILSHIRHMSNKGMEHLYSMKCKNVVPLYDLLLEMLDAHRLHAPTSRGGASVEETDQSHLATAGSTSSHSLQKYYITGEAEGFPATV
How it was run: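 Compounds were tested against 0.1 nM (final) 17beta-estradiol in VM7Luc4E2 cells, which express full-length ER-alpha and an ERE-luciferase reporter; luminescence was recorded following 22 h exposure.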

[20] = target: Androgen receptor (Homo sapiens) (UniProt P10275); experiment: qHTS assay to identify small molecule antagonists of the androgen receptor (AR) signaling pathway using the MDA cell line in the presence of 0.5 nM R1881 (AID 1259243); further: nearly all actives have a fitted effect of over 50% in size
Androgen receptor (Homo sapiens), sequence (P10275 whole entry, looked up): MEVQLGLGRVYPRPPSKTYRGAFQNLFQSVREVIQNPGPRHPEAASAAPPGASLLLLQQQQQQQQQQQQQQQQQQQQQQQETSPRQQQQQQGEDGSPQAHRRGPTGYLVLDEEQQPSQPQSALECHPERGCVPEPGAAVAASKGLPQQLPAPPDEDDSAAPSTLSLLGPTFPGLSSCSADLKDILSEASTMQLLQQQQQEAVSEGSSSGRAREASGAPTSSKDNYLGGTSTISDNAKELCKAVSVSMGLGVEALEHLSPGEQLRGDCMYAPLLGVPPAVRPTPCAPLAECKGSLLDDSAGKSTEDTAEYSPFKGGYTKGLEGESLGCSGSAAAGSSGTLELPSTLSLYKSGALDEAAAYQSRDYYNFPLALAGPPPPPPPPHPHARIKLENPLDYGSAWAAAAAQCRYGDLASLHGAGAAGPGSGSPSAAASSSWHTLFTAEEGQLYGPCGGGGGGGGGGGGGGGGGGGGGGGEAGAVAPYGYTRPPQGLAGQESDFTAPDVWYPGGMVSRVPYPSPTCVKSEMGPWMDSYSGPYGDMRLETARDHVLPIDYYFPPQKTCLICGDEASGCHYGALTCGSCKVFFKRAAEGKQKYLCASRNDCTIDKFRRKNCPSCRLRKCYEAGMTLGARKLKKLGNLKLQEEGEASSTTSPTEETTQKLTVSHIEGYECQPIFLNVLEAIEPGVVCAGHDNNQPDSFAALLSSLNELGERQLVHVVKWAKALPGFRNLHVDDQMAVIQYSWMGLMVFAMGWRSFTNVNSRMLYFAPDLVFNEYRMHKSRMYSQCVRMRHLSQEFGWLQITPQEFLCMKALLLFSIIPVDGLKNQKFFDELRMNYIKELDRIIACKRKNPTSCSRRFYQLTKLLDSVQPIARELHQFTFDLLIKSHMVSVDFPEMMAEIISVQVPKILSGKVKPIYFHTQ
How it was run: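 With R1881 held at 0.5 nM (final), compound effects on MMTV-luciferase expression in MDA-kb2 cells were scored by luminescence after a 16 hr, 37C incubation.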

Structure (SMILES) | Potency [1] | Potency [2] | Potency [3] | Potency [4] | Potency [5] | Potency [6] | Potency [7] | Potency [8] | Potency [9] | Potency [10] | Potency [11] | Potency [12] | Potency [13] | Potency [14] | Potency [15] | Potency [16] | Potency [17] | Potency [18] | Potency [19] | Potency [20]
CCN | inactive | inactive | inactive | inactive | inactive | inactive | inactive | inactive | inactive | inactive | inactive | inactive | inactive | inactive | inactive | inactive | inactive | – | – | –
C[C@]12CC[C@H](O)C[C@H]1CC[C@@H]1[C@@H]2C[C@@H](O)[C@]2(C)[C@@H](C3=CC(=O)OC3)CC[C@]12O | inactive | inactive | inactive | 616 nM (active) | inactive | inactive | inactive | inactive | inactive | inactive | inactive | inactive | inactive | inactive | inactive | inactive | – | – | – | –
N#Cc1ccccc1Cl | inactive | inactive | inactive | inactive | inactive | inactive | inactive | inactive | inactive | inactive | inactive | inactive | inactive | inactive | – | inactive | inactive | – | – | –
COc1cc(N)c(Cl)cc1C(=O)NC1CN2CCC1CC2 (stereo not given) | inactive | inactive | inactive | inactive | inactive | inactive | inactive | inactive | inactive | – | – | inactive | inactive | inactive | inactive | inactive | inactive | inactive | – | –
O=C(O)C1C2CCC(O2)C1C(=O)O (stereo not given) | inactive | inactive | inactive | inactive | inactive | inactive | inactive | inactive | inactive | inactive | inactive | inactive | 19.6 µM (active) and 11.2 µM (active) | 31 µM (active) | inactive | 15.8 µM (active) | – | – | – | –
ClCCN1CCOCC1 | inactive | inactive | inactive | inactive | inactive | inactive | inactive | inactive | – | inactive | inactive | inactive | inactive | inactive | inactive | inactive | inactive | – | inactive | –
CCc1ccccc1C | inactive | inactive | inactive | inactive | inactive | inactive | inactive | inactive | inactive | – | inactive | inactive | inactive | – | inactive | inactive | inactive | – | inactive | inactive
